SW480 rerep: A quantitative high throughput screen for small molecules that induce DNA re-replication in SW480 colon adenocarcinoma cells | SW480 DNA re-replication, Hoechst DNA content imaging, 48 h | Potency, µM (doses to about 46.1 µM), for the others: at the top dose re-replication activation, actives largely listed as activators | actives 1.8% (n = 340,000) | AID 624297, 2012; note: potency is the fitted concentration of half-maximal effect; % of control where 0% means no effect; nearly all actives have a fitted effect of over 55% in size
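Compounds, transferred as 23 nL by pin tool, were incubated with cells for 48 hr; DNA content per nucleus was then quantified by Hoechst staining and fluorescence plate imaging.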
KB-V1 MDR tox: qHTS assay for MDR1-selective chemotherapeutics: Primary screen using the drug-selected MDR subline cells KB-V1 | Potency, µM (top dose mostly 46.1 µM), usual class: cytotoxic | AID 1347076, 2019 | actives 3.4% (n = 400,000) | KB-V1 MDR cells viability, CellTiter-Glo, 72 h; note: potency is the fitted concentration of half-maximal effect; % is set by controls: 0 for no effect and ±100 for the full control effect; nearly all actives have a fitted effect of over 60% in size
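In this primary screen, KB-V1 cells overexpressing P-gp are incubated with library compounds (lowest to highest concentration) for 72 h at 37 degrees C before a luminescent ATP viability read.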
MCF10A rereplic: A quantitative high throughput screen for small molecules that induce DNA re-replication in MCF 10a normal breast cells; MCF 10A DNA re-replication, Hoechst nuclear intensity, 48 h; Potency, µM (series often up to 46.1 µM), for the others: at the highest dose activity, positive = re-replication, usual class: activators; actives 2.9% (n = 350,000); note: potency is the fitted concentration of half-maximal effect; % of control where 0% means no effect; nearly all actives have a fitted effect of over 50% in size
KCNH2 WT inh: qHTS for Inhibitors of KCHN2 3.1: Wildtype qHTS | AID 720551, 2013 | activity change, % at 1.84 µM | actives 0.37% (n = 340,000) | U2OS, BacMam KCNH2, thallium flux FluxOr; active compounds read low | Voltage-gated inwardly rectifying potassium channel KCNH2 (Homo sapiens), Q12809;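 active = maximum activity change below -70%; inconclusive = maximum activity change between -70% and -50%; inactive = maximum activity change above -50%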; note: % is set by controls: 0 for no effect and ±100 for the full control effect
Target sequence (Q12809 whole entry, looked up): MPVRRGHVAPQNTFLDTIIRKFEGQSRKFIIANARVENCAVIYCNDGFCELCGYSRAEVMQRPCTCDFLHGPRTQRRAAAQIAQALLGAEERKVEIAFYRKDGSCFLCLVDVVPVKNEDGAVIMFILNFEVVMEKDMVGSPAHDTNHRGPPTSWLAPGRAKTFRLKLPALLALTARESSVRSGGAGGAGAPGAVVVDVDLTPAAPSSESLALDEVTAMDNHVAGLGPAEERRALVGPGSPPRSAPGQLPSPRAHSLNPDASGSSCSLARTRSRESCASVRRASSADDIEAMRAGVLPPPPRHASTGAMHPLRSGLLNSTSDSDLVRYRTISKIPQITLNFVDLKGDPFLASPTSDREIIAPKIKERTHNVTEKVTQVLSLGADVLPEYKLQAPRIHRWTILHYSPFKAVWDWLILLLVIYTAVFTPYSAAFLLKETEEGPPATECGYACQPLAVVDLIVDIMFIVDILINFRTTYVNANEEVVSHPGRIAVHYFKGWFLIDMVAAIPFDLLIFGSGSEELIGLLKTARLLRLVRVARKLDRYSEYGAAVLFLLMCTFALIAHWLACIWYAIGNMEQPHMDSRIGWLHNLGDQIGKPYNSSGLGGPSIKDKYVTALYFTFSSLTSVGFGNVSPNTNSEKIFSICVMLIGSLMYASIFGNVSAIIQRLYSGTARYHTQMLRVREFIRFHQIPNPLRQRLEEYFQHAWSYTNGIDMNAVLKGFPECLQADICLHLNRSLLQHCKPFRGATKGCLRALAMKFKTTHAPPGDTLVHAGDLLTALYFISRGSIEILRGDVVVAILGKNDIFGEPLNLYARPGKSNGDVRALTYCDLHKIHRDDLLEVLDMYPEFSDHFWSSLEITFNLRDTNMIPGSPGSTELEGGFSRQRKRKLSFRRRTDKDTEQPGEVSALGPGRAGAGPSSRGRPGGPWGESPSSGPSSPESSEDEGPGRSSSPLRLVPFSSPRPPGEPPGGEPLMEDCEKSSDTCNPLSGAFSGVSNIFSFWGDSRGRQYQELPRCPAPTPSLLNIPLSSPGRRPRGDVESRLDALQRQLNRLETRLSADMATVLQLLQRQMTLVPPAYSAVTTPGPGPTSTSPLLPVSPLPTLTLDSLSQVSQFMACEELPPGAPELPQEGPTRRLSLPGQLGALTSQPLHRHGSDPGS
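U2OS cells were transduced with wild-type KCNH2 virus (2.03 x 10^8 / mL) for 4 h at room temperature, then cultured overnight at 37 C. Thallium flux was read with FluxOr dye. Rate constants were normalized to DMSO controls.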
KCNH2 3.1 block: qHTS for Inhibitors of KCHN2 3.1: Mutant qHTS. U2OS KCNH2 3.1, thallium flux FluxOr; active compounds read low. actives 0.95% (n = 340,000). AID 720553, 2013. activity change, % (tested at about 1.8 µM). Potassium voltage-gated channel subfamily H member 2, brain isoform KCNH2 3.1 (human);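 active = maximum activity change below -70%; inconclusive = maximum activity change from -70% to -50%; inactive = maximum activity change above -50%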;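 note: thallium influx rate constant from kinetic fluorescence after stimulation buffer; % is set by controls: 0 for no effect and ±100 for the full control effect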
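We transduce U2OS cells with the mutant 3.1 virus, culture them overnight, load FluxOr with Red40 quencher for 45 min, then add stimulation buffer and read kinetically for 2 min to derive a normalized rate constant.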
KB-3-1 tox: qHTS assay for MDR1-selective chemotherapeutics: Primary screen using the parental adenocarcinoma cell KB-3-1 | KB-3-1 viability, CellTiter-Glo ATP luminescence, 72 h | Potency, µM (doses to about 46.1 µM), most hits filed as cytotoxic | actives 1.4% (n = 400,000) | AID 1347075, 2019; note: potency is the fitted concentration of half-maximal effect; % is set by controls: 0 for no effect and ±100 for the full control effect; nearly all actives have a fitted effect of over 60% in size
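Cytotoxicity measured as CellTiter-Glo luminescence after 72 h at 37 C. Compound titrations were pinned onto drug-naive KB-3-1 parental adenocarcinoma cells grown in DMEM with 10% FBS, and normalized data fitted to concentration-response curves.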
Starred values were filed as active, the others as inactive; [ ] = dose if it differs, or a comment. A selection: hits, their analogues and other compounds. The true share with any hit is near 7.6%. Unless noted, calls come from the whole dose curve; as a rule, active = well fitted curve in the direction sought with a large enough effect; inconclusive = small, poorly fitted or top-dose-only effect, or another doubt; inactive = no such curve, though single readings can be large; an effect the other way counts as inactive or inconclusive.

What do the screens show for `O=c1[nH]c(CN2CCN(S(=O)(=O)/C=C/c3ccccc3)CC2)nc2ccccc12`?
SW480 rerep: 1.7%; KB-V1 MDR tox: inactive; MCF10A rereplic: 28.1%; KCNH2 WT inh: 12.8; KCNH2 3.1 block: -7.2; KB-3-1 tox: inactive

How did CCn1c(CCNC(=O)c2ccc(Cl)c(Cl)c2)nnc1SCCOc1ccc(OC)cc1 do in these assays?
SW480 rerep: -0.8%; KB-V1 MDR tox: 5.8µM*; MCF10A rereplic: -1.2%; KCNH2 WT inh: 31.1; KCNH2 3.1 block: -13.5; KB-3-1 tox: 20.6µM*

What do the screens show for `O=C(CSc1ncn[nH]1)Nc1c(Br)cc([N+](=O)[O-])cc1Br`?
SW480 rerep: -6.1%; KB-V1 MDR tox: inactive; MCF10A rereplic: -1.1%; KCNH2 WT inh: -2.5; KCNH2 3.1 block: 3.2; KB-3-1 tox: inactive

How did CCN(CC1CCCN(CCc2cccc(F)c2)C1)C(=O)c1cc2ccccc2o1 (stereo not drawn) do in these assays?
SW480 rerep: inconclusive; KB-V1 MDR tox: inactive; MCF10A rereplic: 12.2%; KCNH2 WT inh: -24.2; KCNH2 3.1 block: -75.4*; KB-3-1 tox: inconclusive

Results for COc1ccc(C2=NOC(C(=O)NCc3ccccc3)C2)cc1 (stereo not drawn) ?
SW480 rerep: 2.59µM*; KB-V1 MDR tox: 7.31µM*; MCF10A rereplic: 0.366µM*; KCNH2 WT inh: -26.3; KCNH2 3.1 block: -2.1; KB-3-1 tox: 7.31µM*

Results for Cc1cnc2c(C)ccc(C)c2c1/C=C/c1ccc(N(C)C)cc1 ?
KB-V1 MDR tox: inactive; KB-3-1 tox: inactive

How did Nc1nc2[nH]cc(CCc3ccc(C(=O)NC(CCC(=O)O)C(=O)O)cc3)c2c(=O)[nH]1 (stereo not drawn) do in these assays?
SW480 rerep: -3.9%; MCF10A rereplic: 8.6%

How did CC(C)CNC(=O)COC(=O)Cc1ccc(Cl)cc1 do in these assays?
SW480 rerep: -14.7%; KB-V1 MDR tox: inactive; MCF10A rereplic: -3.5%; KCNH2 WT inh: -18.1; KCNH2 3.1 block: -32.0; KB-3-1 tox: inactive

What do the screens show for `CCc1nc(N2CCCC(C)C2)c2oc3ccccc3c2n1` (stereo not drawn)?
SW480 rerep: 20.4%; KB-V1 MDR tox: 5.17µM*; MCF10A rereplic: inconclusive; KCNH2 WT inh: 12.5; KCNH2 3.1 block: 2.7; KB-3-1 tox: inconclusive

How did Clc1ccccc1-c1nnc(SCc2nc(-c3ccccc3)no2)n1-c1ccccc1 do in these assays?
KB-V1 MDR tox: inactive; KB-3-1 tox: inconclusive

Results for Cc1sc(NC(=O)c2ccccc2)c(C(c2ccc(Cl)cc2)N2CCN(CCO)CC2)c1C (stereo not drawn) ?
SW480 rerep: 23.6%; KB-V1 MDR tox: inconclusive; MCF10A rereplic: inconclusive; KCNH2 WT inh: 37.1; KCNH2 3.1 block: -2.8; KB-3-1 tox: 20.6µM*

How did O=C(COC(=O)COc1ccccc1)NC1CCCC1 do in these assays?
SW480 rerep: -8.1%; KB-V1 MDR tox: inactive; MCF10A rereplic: -4.0%; KCNH2 WT inh: -5.0; KCNH2 3.1 block: 0.9; KB-3-1 tox: inactive

How did O=C(Nc1cccn(Cc2c(F)cccc2Cl)c1=O)NC1CCCCC1 do in these assays?
SW480 rerep: 18.4µM*; KB-V1 MDR tox: inconclusive; MCF10A rereplic: 20.6µM*; KCNH2 WT inh: -0.1; KCNH2 3.1 block: -7.7; KB-3-1 tox: 2.59µM*

What do the screens show for `CC(COc1ccccc1)N1CCC(CO)(CCc2ccccc2)CC1` (stereo not drawn)?
SW480 rerep: 19.7%; KB-V1 MDR tox: inconclusive; MCF10A rereplic: inconclusive; KCNH2 WT inh: inconclusive; KCNH2 3.1 block: -100.7*; KB-3-1 tox: inactive

How did Cc1cc(N2CC(C)OC(C)C2)nc(C(C)C)n1 (stereo not drawn) do in these assays?
SW480 rerep: 1.1%; KB-V1 MDR tox: inactive; MCF10A rereplic: 1.7%; KCNH2 WT inh: -4.1; KCNH2 3.1 block: 8.7; KB-3-1 tox: inactive

Results for Cc1ccc2cc(CN(CC3CCCO3)C(=S)Nc3ccccc3)c(=O)[nH]c2c1 (stereo not drawn) ?
SW480 rerep: inconclusive; KB-V1 MDR tox: inconclusive; MCF10A rereplic: inconclusive; KCNH2 WT inh: 17.4; KCNH2 3.1 block: 15.7; KB-3-1 tox: inconclusive

How did CCc1nc(N2CCCCC2)c2oc3ccccc3c2n1 do in these assays?
SW480 rerep: inconclusive; KB-V1 MDR tox: inconclusive; MCF10A rereplic: 5.7%; KCNH2 WT inh: -11.9; KCNH2 3.1 block: 16.7; KB-3-1 tox: inactive

How did CCOC(=O)c1[nH]c2ccccc2c1NC(=O)c1ccc(OC)c(OC)c1 do in these assays?
KB-V1 MDR tox: inactive; KB-3-1 tox: inactive

How did CC1(C)CC(NC(=O)c2coc(=O)c(Br)c2)CC(C)(C)N1 do in these assays?
SW480 rerep: inconclusive; KB-V1 MDR tox: inactive; MCF10A rereplic: 18.4µM*; KCNH2 WT inh: -11.4; KCNH2 3.1 block: 5.5; KB-3-1 tox: 16.4µM*

Results for COc1ccc(N(CC(=O)Nc2cccc(Cl)c2C)S(=O)(=O)c2c(C)nn(C)c2C)cc1 ?
KB-V1 MDR tox: inactive; KB-3-1 tox: inactive

How did Oc1ccc2ccccc2c1/C=N/Nc1nnc(-c2ncc[nH]2)c2ccccc12 do in these assays?
SW480 rerep: 0.651µM*; KB-V1 MDR tox: inconclusive; MCF10A rereplic: inconclusive; KCNH2 WT inh: -8.1; KCNH2 3.1 block: -16.5; KB-3-1 tox: inconclusive

Results for COc1ccc2[nH]cc(CCNC(=O)c3ccc4ccccc4n3)c2c1 ?
SW480 rerep: -64.1%; KB-V1 MDR tox: inactive; MCF10A rereplic: 14.6µM*; KCNH2 WT inh: 1.7; KCNH2 3.1 block: 1.7; KB-3-1 tox: inactive

How did O=c1c2ccccc2[nH]c(=S)n1CCCN1CCC(Cc2ccccc2)CC1 do in these assays?
SW480 rerep: inconclusive; KB-V1 MDR tox: inactive; MCF10A rereplic: inconclusive; KCNH2 WT inh: -14.0; KCNH2 3.1 block: -76.3*; KB-3-1 tox: inactive

What do the screens show for `Cc1ccc(-c2noc(CCC(=O)NCCCN3CCN(c4cccc(Cl)c4)CC3)n2)cc1`?
SW480 rerep: inconclusive; KB-V1 MDR tox: 16.4µM*; MCF10A rereplic: inconclusive; KCNH2 WT inh: 13.6; KCNH2 3.1 block: -18.1; KB-3-1 tox: 18.4µM*

High-throughput results (PubChem)
